# According to PubChem BioAssay (Tox21):
# Results filed as inconclusive are left out. The source made the active and inactive calls. Calls come from the whole dose curve; as a rule, active = well fitted activation curve with a large enough effect in the repeat runs; inconclusive = weak or mixed curves; inactive = no such curve, though single readings can be large or run the other way.
# Assay: qHTS assay for small molecules that induce genotoxicity in human embryonic kidney cells expressing luciferase-tagged ATAD5 (AID 651632); note: nearly all actives have a fitted effect of over 15% in size
# Conditions: HEK293T ATAD5-luciferase induction, 16 h; series mostly up to 83.3 µM; activation: at the top concentration
# From the text: U.S. Tox21 Program National Center for Advancing Translational Sciences [NCATS] NIH Chemical Genomics Center [NCGC] U.S. Environmental Protection Agency [EPA] National Institutes of Environmental Health Sciences [NIEHS] National Toxicology Program [NTP] U.S. Food and Drug Administration [FDA] Tox21 Assay Overview: As cancer cells divide rapidly and during every cell division they need to duplicate their genome by DNA replication. The failure to do so results in the cancer cell death. Based on this concept, many chemotherapeutic agents were developed but have limitations such as low efficacy and severe side effects etc. A new cell based assay was developed to find the compounds that effectively block DNA replication either by directly damaging DNA or by inhibiting other cellular mechanisms. Enhanced Level of Genome Instability Gene 1 (ELG1; human ATAD5) protein levels increase in response to various types of DNA damage. Using a luciferase reporter-gene tagged with ATAD5, a cell-based assay [developed by Kyungjae Myung, NHGRI, NIH] was used to measure the induction of ATAD5 in human embryonic kidney cells (HEK293T). So, increase in luciferase activity can be used to identify the compounds that cause genetic stress.
# Tox21 Assay Protocol Summary: For genotoxicity screening, 2,000 cells in 5 uL/well were dispensed into white, solid-bottom 1536-well plates using a Multidrop Combi (Thermo Scientific) dispenser. Following transfer of 23 nL compound or DMSO vehicle by a pin tool, the plates were incubated 16 hr at 37C and 5% CO2. 5 ul Amplite (AAT Bioquest, Inc.) was then added to each plate and following 30 min incubation at room temperature, luciferase activity was quantified on a ViewLux CCD-based plate reader.
# % is set by controls: 0 for no effect and ±100 for the full control effect; potency is the fitted concentration of half-maximal effect.
Compound,activation,Potency
Cc1c(F)c(N2CCNC(C)C2)cc2c1c(=O)c(C(=O)O)cn2C1CC1 (stereo not given),2.23% (inactive),–
CC1(C)CC(O)CC(C)(C)N1,0.972% [at 95.3 µM] (inactive),–
Cc1c(C)c2c(c(C)c1O)CC[C@@](C)(CCC[C@H](C)CCC[C@H](C)CCCC(C)C)O2,–,inactive
CCCCCCC1CCCC(=O)O1 (stereo not given),3.39% (inactive),–
OC1CCCc2ccccc21 (stereo not given),1.08% [at 95.3 µM] (inactive),–
CCOC(=O)Cn1cccc1-c1nc(-c2ccc(OC)cc2)c(-c2ccc(OC)cc2)s1,2.83% (inactive),–
CC(CO)Oc1ccccc1 (stereo not given),7.15% [at 95.3 µM] (inactive),–
COCCOc1cc2cc(C(=O)NC3CCN(C(C)C)CC3)n(CC(=O)Nc3ccc(Cl)cn3)c2cn1,-2.52% (inactive),–
Cc1ccc(O)c(O)c1,7.77% (inactive),–
Nc1ccc(Oc2ccc(Cl)cc2)cc1,-1.06% (inactive),–
CC(=O)c1ccc(C(C)=O)cc1,-0.549% [at 95.3 µM] (inactive),–
CCc1cccc(CC)c1NC(=O)CN(CC(=O)O)CC(=O)O,1.92% [at 39.1 µM] (inactive),–
Cc1c(C)c2c(c(C)c1OC(=O)c1cccnc1)CC[C@@](C)(CCC[C@H](C)CCC[C@H](C)CCCC(C)C)O2,-0.704% (inactive),–
CCCCCCCCCCC[C@@H](C[C@@H]1OC(=O)[C@H]1CCCCCC)OC(=O)[C@H](CC(C)C)NC=O,0.822% (inactive),–
O=C(/C=C/c1ccc(O)c(O)c1)O[C@@H](C(=O)O)[C@@H](OC(=O)/C=C/c1ccc(O)c(O)c1)C(=O)O,-2.35% (inactive),–
C1CCC(SSC2CCCCC2)CC1,-0.801% (inactive),–
S=c1nccc[nH]1,1.26% (inactive),–
O=C(O)Cc1ccccc1Nc1c(Cl)cccc1Cl,–,inactive
CN1CCN2c3ccccc3Cc3ccccc3C2C1 (stereo not given),-4.48% (inactive),–
CCC(C)(CCC(C)C)C(=O)[O][Sn]([CH3])([CH3])[O]C(=O)C(C)(CC)CCC(C)C (stereo not given),-4.68% (inactive),–

Compound,activation,Potency
C=CCn1c(=O)n(CC=C)c(=O)n(CC=C)c1=O,-2.57% (inactive),–
Oc1ccccc1O,–,inactive
CCOC(=O)c1ccc(C2CCC(NC[C@H](O)COc3ccc(O)c(NS(C)(=O)=O)c3)CC2)cc1 (stereo not given in full),-4.15% (inactive),–
Cl[Si](Cl)(c1ccccc1)c1ccccc1,1.09% [at 95.3 µM] (inactive),–
CCCCCCCCCCCCCC[N+](C)(C)C,–,inactive
C/C=C/C=C/COC(=O)C(C)C,5.72% (inactive),–
O=S(=O)(O)c1ccc(Nc2nc(Nc3ccc(/C=C/c4ccc(Nc5nc(Nc6ccc(S(=O)(=O)O)cc6)nc(N(CCO)CCO)n5)cc4S(=O)(=O)O)c(S(=O)(=O)O)c3)nc(N(CCO)CCO)n2)cc1,-1.03% (inactive),–
O=C(O)c1cc(O)c2ccccc2c1O,-4.63% (inactive),–
COc1ccc(-c2coc3cc(O)ccc3c2=O)cc1,–,1.72 µM (active)
OCC(F)(F)F,-3.24% [at 95.3 µM] (inactive),–
CC(C)(C)CC(C)(C)c1ccc(Nc2ccc(C(C)(C)CC(C)(C)C)cc2)cc1,2.9% [at 8.08 µM] (inactive),–
O=C(Nc1ccc2c(O)c(N=Nc3ccc(N=Nc4ccc(S(=O)(=O)O)cc4)cc3)c(S(=O)(=O)O)cc2c1)c1ccccc1,-2.28% (inactive),–
CC/C=C\CCCCCO,3.29% (inactive),–
C#CC1(O)CC[C@H]2[C@@H]3CCC4=CCCC[C@@H]4[C@H]3CC[C@@]21C (stereo not given in full),–,inactive
Cc1ccc(C(C)C)cc2c(C)ccc1-2,0.862% (inactive),–
Nc1ccc(NCCO)c([N+](=O)[O-])c1,2.02% (inactive),–
CNc1ccc([N+](=O)[O-])cc1,4.19% (inactive),–
COc1ccc2cc1Oc1ccc(cc1)C[C@H]1c3c(cc4c(c3Oc3cc5c(cc3OC)CCN(C)[C@@H]5C2)OCO4)CCN1C,5.72% (inactive),–
CN(C)c1ccc(C(=C2C=CC(=[N+](C)C)C=C2)c2ccc(N(C)C)cc2)cc1,–,inactive
Cc1c(C)c([N+](=O)[O-])c(C(C)(C)C)c([N+](=O)[O-])c1C,-2.49% (inactive),–
